# Luciferase inh: inhibitors of firefly (Photinus pyralis) luciferase | P08659 | purified P. pyralis luciferase, luminescence, biochemical | Potency, µM (titrated, usually from 115 µM), usual class: inhibitors | actives 2.5% (n = 76,000); note: nearly all actives have a fitted effect of over 65% in size
#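 Purified P. pyralis luciferase (10nM final) in 50mM Tris acetate pH 7.5, 10mM Mg acetate, 0.01% Tween-20, 0.05% BSA with 10uM D-luciferin and 10uM ATP. Compounds titrated qHTS. Luminescence imaged on CCD.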
# hNpr1 antagonist: blocks ANP-stimulated signaling of human Npr1 receptor | HEK293 hNpr1 GloSensor cGMP, ANP-stimulated luminescence | Potency, µM (top dose mostly 46.3 µM), for the others: at the top dose activity change, negative = inhibition, hits mostly inhibitors | actives 1.6% (n = 76,000) | P16066; calls by dose curve; note: nearly all actives have a fitted effect of over 60% in size
# Target sequence (P16066 whole entry, looked up): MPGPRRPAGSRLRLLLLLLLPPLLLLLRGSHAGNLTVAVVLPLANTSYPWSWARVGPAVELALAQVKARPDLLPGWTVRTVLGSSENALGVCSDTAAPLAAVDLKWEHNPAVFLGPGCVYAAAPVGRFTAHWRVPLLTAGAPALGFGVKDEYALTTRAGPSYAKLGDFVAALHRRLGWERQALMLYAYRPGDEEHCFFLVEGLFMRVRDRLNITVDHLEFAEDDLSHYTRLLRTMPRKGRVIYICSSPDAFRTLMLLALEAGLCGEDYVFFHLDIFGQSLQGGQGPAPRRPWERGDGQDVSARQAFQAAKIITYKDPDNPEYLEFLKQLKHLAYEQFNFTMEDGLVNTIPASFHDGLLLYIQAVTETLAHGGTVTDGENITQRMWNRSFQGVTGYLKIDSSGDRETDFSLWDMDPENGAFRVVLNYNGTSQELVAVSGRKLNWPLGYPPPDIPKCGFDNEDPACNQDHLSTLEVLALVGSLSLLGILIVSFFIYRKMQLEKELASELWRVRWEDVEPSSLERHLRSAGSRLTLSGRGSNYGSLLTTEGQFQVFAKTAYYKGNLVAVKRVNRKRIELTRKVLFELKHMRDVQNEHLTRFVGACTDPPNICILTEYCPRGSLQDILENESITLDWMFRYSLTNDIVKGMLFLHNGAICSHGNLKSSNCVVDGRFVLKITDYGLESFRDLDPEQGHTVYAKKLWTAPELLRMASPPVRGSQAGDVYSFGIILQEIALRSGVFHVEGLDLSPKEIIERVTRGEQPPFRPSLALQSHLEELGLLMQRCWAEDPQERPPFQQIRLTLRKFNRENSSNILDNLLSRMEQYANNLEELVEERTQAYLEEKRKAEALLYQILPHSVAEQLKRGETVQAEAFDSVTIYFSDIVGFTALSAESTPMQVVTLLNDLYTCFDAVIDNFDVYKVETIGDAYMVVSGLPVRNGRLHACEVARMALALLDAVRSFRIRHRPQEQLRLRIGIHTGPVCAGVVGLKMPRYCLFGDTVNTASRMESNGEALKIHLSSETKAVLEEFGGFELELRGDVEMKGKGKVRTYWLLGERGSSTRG
#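 HEK293 cells stably expressing human Npr1 and cGMP GloSensor pGS-40F, loaded 2 h with 2% GloSensor reagent, given compound 30 min at room temperature. Luminescence read before and 20 min after 0.1 nM hNppA.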
# HEK cytotox: kills HEK 293 cells; actives 6.6% (n = 94,000); HEK 293 viability, ATP luminescence (CellTiter-Glo), 48-72 h; AID 1345083; Potency, µM (series often up to 115 µM), without a hit: at the highest dose activity change, negative = cytotoxicity, usual class: inhibitors; note: nearly all actives have a fitted effect of over 60% in size
#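 ATP-coupled CellTiter-Glo luminescence served as viability read-out, recorded 10 min after reagent addition at room temperature. HEK 293 cells, 250 cells/well, had been incubated with pintool-transferred compound for 48 or 72 hr at 37 degree Celsius.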
# NIH3T3 tox: cytotoxic compounds in NIH 3T3 cells | AID 1345082 | actives 4.3% (n = 94,000) | Potency, µM (top dose mostly 96.7 µM), without a hit: at the top dose activity change, negative = cytotoxicity, actives largely listed as inhibitors | NIH 3T3 viability, CellTiter-Glo ATP luminescence, 48-72 h; note: nearly all actives have a fitted effect of over 55% in size
#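 Cytotoxicity was measured by CellTiter-Glo ATP luminescence after 48 or 72 h compound exposure at 37 °C. Mouse NIH 3T3 fibroblasts were seeded at 400 cells/well and dosed by 23 nL pin transfer.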
# The depositor's hits bear a star; i = inactive; ? = inconclusive; nt = no result given; [ ] = remark or other dose. This is a sample that favours compounds with a hit; in the whole collection about 11% have one here. Unless noted, calls come from the whole dose curve; as a rule, active = well fitted curve in the direction sought with a large enough effect; inconclusive = small, poorly fitted or top-dose-only effect, or another doubt; inactive = no such curve, though single readings can be large; an effect the other way counts as inactive or inconclusive. % is set by controls: 0 for no effect and ±100 for the full control effect; potency is the fitted concentration of half-maximal effect.
SMILES,Luciferase inh,hNpr1 antagonist,HEK cytotox,NIH3T3 tox
C=CCNC(=O)N[C@H]1CCN(C(=O)CSC)[C@@H]1C(=O)N[C@@H](Cc1cccs1)C(N)=O,i,2.4%,-8.5%,-0.5%
CN1C(=O)CCCCC1C(=O)NCc1cccc(F)c1 (centres undefined),i,1.0%,-1.1%,i
CC(C)C[C@H](CO)NC(=O)C[C@@H]1c2nc(NC(=O)c3ccco3)sc2C[C@@H]2[C@](C)(CO)[C@H](O)CC[C@]21C,i,5.9%,-1.7%,-8.7%
c1ccc(CN[C@H]2CO[C@H]3[C@@H]2OC[C@@H]3n2cc(CC3CCCCC3)nn2)cc1,i,-20.4%[70.6 µM],?,35.5µM*
Clc1cccc(CN2CC[C@H](c3nc4ccccc4o3)C2)c1,i,-7.3%[70.6 µM],?,-20.0%[174 µM]
COc1cccc(CCC(=O)NCCn2ccn3nc(-c4cccc(OC)c4)cc3c2=O)c1,8.91µM*,-24.1%,?,?
Cc1cc(C)c(CNC(=O)c2cc(-c3ccccc3C)cc3ncn(C)c23)c(=O)[nH]1,i,-4.6%[70.6 µM],112µM*,?
Cn1cc(CN2CCC(C(=O)N3CCCC3)CC2)c(-c2ccc(C3CCCCC3)cc2)n1,i,2.5%,-10.9%,-0.6%
Fc1ccc(OCc2nc(C3CCCN3)no2)cc1 (centres undefined),i,-9.4%,2.5%,-13.9%
Cn1ncc2c(C(=O)NC3CC3)cc(-c3cc(Cl)cc(Cl)c3)nc21,nt,nt,i,i
COCCOC(=O)C1=C(C)N=C2SC=C(CC(=O)NC3CC3)N2C1c1ccccc1C (centres undefined),i,-16.8%,-17.9%,-20.8%
COc1ccc(C(=O)Nc2cc(C3CC3)nn2-c2ccccc2)cc1,nt,nt,-14.6%,-29.9%
Cc1nn2c(c1-c1ccccc1Oc1ccccc1)N(CC1CCOCC1)CCC2,i,-15.8%[70.6 µM],?,?
CS(=O)(=O)N1CCC2(CC1)CC(=O)N(CCCc1ccccc1)C2,i,5.8%,i,4.9%
CN(Cc1cccnc1)c1nc2c(c(=O)[nH]1)CCN(Cc1ccccc1)CC2,i,2.5%,-24.7%,-29.2%
Cc1ccccc1C(=O)N1CCC(N2C(=O)c3c(c(C)nn3-c3ccccc3)C2C(C)C)C1 (centres undefined),nt,nt,39.8µM*,?
COc1ccccc1-c1ccc(CN2CCCCC2C(=O)NCc2ccc(F)cc2F)cc1 (centres undefined),nt,nt,20µM*,?
Cc1cc(F)ccc1OC1CN(Cc2ccc(N(C)C)cc2)C1,i,-0.1%[70.6 µM],79.4µM*,?
CC(C)n1cnnc1CC1CCCN(S(=O)(=O)c2ccccc2)C1 (centres undefined),nt,nt,i,2.1%
COc1cccc(-c2cc3c(=O)n(CCNC(=O)COc4cccc(C)c4)ccn3n2)c1,22.4µM*,?,?,?
CN(Cc1cnc2ccccn12)C(=O)c1cc(COc2ccc(F)cc2F)on1,i,?,?,?
Cc1ccc([S+](=O)([O-])N2CCCC(C(=O)N3CCC(c4nc5ncccc5[nH]4)CC3)C2)cc1 (centres undefined),nt,nt,50.1µM*,?
CC(C)(C)c1ccc(C(=O)N2CCN(C(=O)c3nnn4c3COC(c3ccc(F)cc3)C4)CC2)cc1 (centres undefined),i,-17.8%,?,?
Cn1cccc1CN1CCC2(C1)C(=NC1CCCC1)NC(=O)N2c1cc(F)cc(F)c1 (centres undefined),nt,nt,-12.2%,?
Cn1ncc2c(C(=O)N3CCC(c4ccccc4)CC3)cc(-c3ccccc3C(F)(F)F)nc21,nt,nt,44.7µM*,28.2µM*
SMILES,Luciferase inh,hNpr1 antagonist,HEK cytotox,NIH3T3 tox
CCC(C(=O)NCCn1ccn2nc(-c3cccc(OC)c3)cc2c1=O)c1ccccc1 (centres undefined),14.1µM*,?,?,?
Cc1ccc2oc([C@H]3CCN(Cc4ccc(N(C)C)cc4)C3)nc2c1,44.7µM*,-20.3%[70.6 µM],?,?
Cn1cc(CNC(=O)C2CCN(c3nc(-c4ccccc4)nc4c3CCC4)CC2)cn1,i,5.8%,i,i
Cc1ccc(C(=O)N2CCC3(CC2)N=C(c2ccc(C)cc2)NO3)cc1,35.5µM*,-24.5%,-16.6%,-29.2%
c1ccc(-c2cc3c(cn2)CN(Cc2ccc4[nH]ccc4c2)CCN3)cc1,56.2µM*,-4.5%[70.6 µM],50.1µM*,25.1µM*
COc1ccccc1-c1ccc(C(=O)N2CCC(C(=O)N3CCC(Cc4ccccc4)CC3)CC2)cc1,nt,nt,?,22.4µM*
CCn1nccc1C(=O)NCc1cc(C)cc2c(C)c(-c3ccccc3)[nH]c12,15.8µM*,?,28.2µM*,39.8µM*
CC(=O)c1ccc(NC(=O)N2C[C@@H]3C[C@H](C2)c2ccc(NC(=O)Nc4cccc(F)c4)c(=O)n2C3)cc1,35.5µM*,0.9%,-1.1%,-21.0%
COCCC(=O)NCCC1CCN(C(=O)Nc2ccc(C)cc2)CC1,?,2.9%,15.7%,i
Cc1cc(C)cc(C(=O)N2CCC(n3cc(-c4nc(C)no4)nn3)CC2)c1,i,5.3%,-13.2%,-29.7%
Cc1ccc(C2Cn3nnc(C(=O)N4CCC(C(=O)NC(C)C)CC4)c3CO2)cc1 (centres undefined),20µM*,-9.5%,-1.6%,i
C[S+](=O)([O-])NCCn1ccc2cc(OC3CCN(C(=O)C4CCCC4)CC3)cnc21,i,-27.5%[70.6 µM],?,100µM*
Cc1ccc(CN2CCCCCCNC(=O)[C@@H]3CCC[C@@H]32)o1,i,-2.7%,?,-21.9%
Cc1noc2nc(C(C)C)cc(C(=O)NC3CCCc4c3[nH]c3c(Cl)cccc43)c12 (centres undefined),i,-1.7%,35.5µM*,?
CCOC(=O)C1CCN(C(=O)c2cc(-c3ccc(F)cc3)nc3c2cnn3C)CC1,nt,nt,?,-27.1%
CCC(C)(C)C(=O)N1CCC2(CC1)CC(N(Cc1ccc(F)cc1)C1CC1)CCO2 (centres undefined),i,-8.2%,44.7µM*,?
Cc1cc(C(=O)NC2CC2)c2c(C3CCNC3)noc2n1 (centres undefined),nt,nt,i,i
O=C(NCCc1ccc(F)cc1)C1CCCN(c2nccc(Nc3ccccc3F)n2)C1 (centres undefined),nt,nt,?,28.2µM*
Fc1ccc(CN2CC[C@H](c3nnc(Cc4ccccc4)o3)C2)cc1F,i,0.3%[70.6 µM],?,?
OCC1CN(Cc2cc(F)cc(Br)c2)CC12CCNCC2 (centres undefined),i,1.9%,31.6µM*,?
COCc1nc(-c2ccc(OC3CCN(C(=O)c4sc(C)nc4C)C3)cc2)no1 (centres undefined),i,-14.7%,?,-20.2%
COCCN1Cc2ccc(NCc3ccccc3)nc2C(C)(C(=O)N(C)CCOC)C1 (centres undefined),i,1.6%[70.6 µM],?,?
CC(=O)Nc1ccccc1-c1c(C)nn2c1N(Cc1ccccc1)CCC2,i,-2.5%[70.6 µM],?,?

# Compound activity from PubChem BioAssay.
